Test systems include DU-145 prostate; K-562 leukemia; MALME-3M melanoma; MDA-MB-231 breast; RXF 393 renal; SF-268 CNS; SF-295 CNS; SF-539 CNS; UACC-257 melanoma; M14 melanoma; HCT-15 colon; HT29 colon; SNB-75 CNS; SNB-19 CNS; U251 CNS; PC-3 prostate; SK-MEL-5 melanoma; UACC-62 melanoma; LOX IMVI melanoma; SK-MEL-28 melanoma.
Test in all cases: NCI-60 one-dose screen, 48 h (100 = growth as untreated, 0 = no growth, -100 = all killed)
Holding throughout (settings): 10 µM unless noted

Each structure is given as a SMILES string. This is part of a sample that, as a whole, favours compounds with a hit. Of some 83,000 tested, about 20% had one in any assay.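 Testing used 96-well plates and a 48-hour single-concentration exposure. Example: -40 means 40% of the starting cells died.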 Unmarked numbers belong to inactive results. Calls of active or inactive are those of the source. The calls were made as follows: active = growth percent below 10; inactive = the rest.

`N#C/C(=C\c1cccc2cnccc12)n1nnc2cccc(F)c21`: the growth in the assay on DU-145 prostate was 2.26% (active); with K-562 leukemia, 11.9%; in the assay on MALME-3M melanoma, 22.6%; with MDA-MB-231 breast, 31.7%; in the assay with RXF 393 renal, -2.13% (active); with SF-268 CNS it was 67.4%. For the same molecule, the growth was 93.4% in the assay with SF-295 CNS; 36.6% with SF-539 CNS; 52.1% with UACC-257 melanoma; 35.1% in the assay on M14 melanoma; 10.2% in the assay with HCT-15 colon; 27.5% in the assay with HT29 colon. For the same molecule, the growth in the assay with SNB-75 CNS is -5.04% (active); in the assay on SNB-19 CNS, 80.7%; in the assay on U251 CNS it was 78.9%; in the assay with PC-3 prostate, 48.7%; in the assay on SK-MEL-5 melanoma, 58.7%; in the assay on UACC-62 melanoma, 36.5%. Besides, the growth in the assay with LOX IMVI melanoma was 14.9%; in the assay on SK-MEL-28 melanoma, 37.1%.
Take `CCOC(=O)c1sc2ncc(-c3ccc(C)cc3)n2c1C`: the growth with DU-145 prostate was 97.5%; in the assay with K-562 leukemia, 79.4%; with MALME-3M melanoma it was 84.2%; in the assay on MDA-MB-231 breast, 85.6%; in the assay on RXF 393 renal, 107%; with SF-268 CNS it was 106%. Besides, the growth is 96.7% with SF-295 CNS; 93.8% in the assay on SF-539 CNS; 98.3% in the assay with UACC-257 melanoma; 87.1% in the assay with M14 melanoma; 90.1% with HCT-15 colon; 93.1% in the assay on HT29 colon. Further, the growth is 74.7% with SNB-75 CNS; 94.5% with SNB-19 CNS; 96.2% in the assay on U251 CNS; 81% in the assay with PC-3 prostate; 95.1% in the assay with SK-MEL-5 melanoma; 72.6% with UACC-62 melanoma. For the same molecule, the growth in the assay with LOX IMVI melanoma is 85.2%; with SK-MEL-28 melanoma, 102%.
Regarding `COc1ccc(S(=O)(=O)n2c3ccccc3n3ncc(-c4nnc(C)o4)c23)cc1`, the growth is 22.8% with DU-145 prostate; 15.4% with K-562 leukemia; 66.9% in the assay on MALME-3M melanoma; 30.1% in the assay on MDA-MB-231 breast; -22.2% (active) in the assay on RXF 393 renal; 53% in the assay on SF-268 CNS. For the same molecule, the growth in the assay on SF-295 CNS was 6.74% (active); in the assay on SF-539 CNS, -1.67% (active); in the assay with UACC-257 melanoma, 84.1%; in the assay on M14 melanoma it was 15.4%; in the assay on HCT-15 colon, 20.3%; with HT29 colon it was 11.2%. In addition, the growth is 14.1% in the assay with SNB-75 CNS; 23% in the assay on SNB-19 CNS; 31.6% in the assay with U251 CNS; 36.5% in the assay with PC-3 prostate; 21.3% in the assay with SK-MEL-5 melanoma; 27.3% with UACC-62 melanoma. Besides, the figures for the growth with LOX IMVI melanoma and with SK-MEL-28 melanoma were 36.8% and 65.3%, respectively.
In the case of `Cc1ccc(/C=N\NC(=O)c2[nH]c3ccc(F)cc3c2-c2ccccc2)cc1`, the growth was -2.21% (active) with DU-145 prostate; 16.9% with K-562 leukemia; 15.6% in the assay on MALME-3M melanoma; 36.5% in the assay on MDA-MB-231 breast; 47.6% with RXF 393 renal; 38.9% with SF-268 CNS. Besides, the growth in the assay on SF-295 CNS is -6.59% (active); in the assay with SF-539 CNS, 21.4%; with UACC-257 melanoma, 59.7%; in the assay on M14 melanoma, 24.1%; in the assay with HCT-15 colon, 24.1%; in the assay on HT29 colon it was 2.07% (active). In addition, the growth was 13.7% in the assay with SNB-75 CNS; 45.9% in the assay with SNB-19 CNS; 12.4% with U251 CNS; 15% in the assay on PC-3 prostate; -17.1% (active) in the assay on SK-MEL-5 melanoma; 44.9% in the assay with UACC-62 melanoma. Moreover, the values for the growth with LOX IMVI melanoma and with SK-MEL-28 melanoma were 26.5% and 71.5%, respectively.
With `Cc1ccc(/C=C(\C#N)n2nc3cccc(F)c3n2)cc1`, the growth in the assay with DU-145 prostate is 97.8%; in the assay on K-562 leukemia, 80.5%; in the assay on MALME-3M melanoma, 93%; in the assay on MDA-MB-231 breast, 98.3%; in the assay with RXF 393 renal it was 89.7%; with SF-268 CNS it was 93.4%. Also, the growth is 92.8% in the assay on SF-295 CNS; 92.6% in the assay with SF-539 CNS; 97.7% with UACC-257 melanoma; 98.2% with M14 melanoma; 82.6% in the assay on HCT-15 colon; 114% with HT29 colon. In addition, the growth is 74.7% in the assay with SNB-75 CNS; 96.6% with SNB-19 CNS; 86.3% with U251 CNS; 102% with PC-3 prostate; 89.9% with SK-MEL-5 melanoma; 83.7% in the assay with UACC-62 melanoma. The growth was 86.2% in the assay on LOX IMVI melanoma and 96.2% in the assay on SK-MEL-28 melanoma.
On to `CCCCCCn1c(-c2ccc(C(=O)O/N=C(\N)c3ccc4c(c3)OCO4)cc2)nc(-c2ccccc2)c1-c1ccccc1`, for which the growth with DU-145 prostate is 0.0183% (active); in the assay on K-562 leukemia, -29.7% (active); in the assay with MALME-3M melanoma, 28.1%; with MDA-MB-231 breast, 26.3%; in the assay on RXF 393 renal, -27.2% (active); in the assay with SF-268 CNS, 41.1%. The growth in the assay with SF-295 CNS was 30.6%; in the assay on SF-539 CNS it was -30.2% (active); with UACC-257 melanoma it was 62%; with M14 melanoma it was 56.2%; in the assay on HCT-15 colon, 7.82% (active); in the assay on HT29 colon, 36.3%. In addition, the growth in the assay on SNB-75 CNS is -6.91% (active); in the assay on SNB-19 CNS it was 55.3%; in the assay on U251 CNS, 8.25% (active); with PC-3 prostate, 23.2%; in the assay on SK-MEL-5 melanoma it was 62%; in the assay on UACC-62 melanoma, 48.1%. For the same molecule, the growth with LOX IMVI melanoma was -95.1% (active); in the assay with SK-MEL-28 melanoma it was 59.1%.
On to `Cc1cccc(OCC(O)CN2CCN(c3ccc(Cl)cc3)CC2)c1` (stereo not given), for which the growth was 113% in the assay with DU-145 prostate; 96.9% in the assay with K-562 leukemia; 153% with MALME-3M melanoma; 98.7% in the assay with MDA-MB-231 breast; 118% in the assay on RXF 393 renal; 99.4% with SF-268 CNS. Also, the growth is 94.5% with SF-295 CNS; 104% with SF-539 CNS; 108% with UACC-257 melanoma; 94.7% with M14 melanoma; 117% with HCT-15 colon; 104% in the assay with HT29 colon. Also, the growth was 95.1% in the assay with SNB-75 CNS; 99.8% in the assay on SNB-19 CNS; 104% in the assay on U251 CNS; 86.5% with PC-3 prostate; 100% in the assay on SK-MEL-5 melanoma; 94.2% in the assay on UACC-62 melanoma. Further, the results for the growth with LOX IMVI melanoma and in the assay with SK-MEL-28 melanoma were 96.8% and 100%, respectively.
Take `CN(C)CCN1CCN(c2ncccc2C2Nc3ccccc3-n3cccc32)CC1` (stereo not given): the growth with DU-145 prostate is 110%; in the assay on K-562 leukemia it was 89.4%; in the assay with MALME-3M melanoma, 106%; with MDA-MB-231 breast, 93.6%; with RXF 393 renal, 101%; in the assay on SF-268 CNS it was 92.3%. In addition, the growth in the assay with SF-295 CNS was 103%; with SF-539 CNS, 101%; with UACC-257 melanoma it was 101%; in the assay with M14 melanoma, 106%; in the assay with HCT-15 colon, 101%; with HT29 colon, 101%. Moreover, the growth in the assay with SNB-75 CNS is 88.3%; with SNB-19 CNS, 106%; in the assay with U251 CNS, 105%; with PC-3 prostate, 102%; with SK-MEL-5 melanoma, 104%; in the assay with UACC-62 melanoma, 105%. Moreover, the values for the growth with LOX IMVI melanoma and with SK-MEL-28 melanoma were 99.9% and 105%, respectively.
